MEKK2wt PB1 HTS: modulators of MEK5 binding to wildtype MEKK2, primary screen, biochemical, multiplex bead flow cytometry, Alexa488-MEK5; binding response (% of control), % at 10 µM; Alexa488-MEK5 binding to MEKK2 WT; actives lie on both sides; AID 1531, 2009; hit rate 1.1% among 290,000; Mitogen-activated protein kinase kinase kinase 2 (Homo sapiens), Q9Y2U5; in the data active means binding response below about 67% or above about 130%; inconclusive means no clear call, values can overlap the other calls; inactive means in between
MEKK3 PB1 HTS: modulators of MEKK3-MEK5 PB1 binding, primary screen, biochemical, wildtype MEKK3, multiplex bead flow cytometry, Alexa488-MEK5 | bead-based flow cytometry, Alexa488-MEK5 binding to MEKK3; actives lie on both sides; 0 = blocked by unlabeled MEK5, 100 = vehicle | binding response (% of control), % at 10 µM | hit rate 1.4% among 290,000;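 active means binding response more than 3 SD above or below the average of its plate-row segment, actives on both sides; inconclusive means wells at one plate position flagged as instrument error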;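 further: Alexa488 bead fluorescence after subtracting the streptavidin-only scavenger bead signal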
UBC13 polyUb: UBC13 polyubiquitin chain formation inhibitors, primary screen, biochemical, TR-FRET, uHTS | Ubiquitin-conjugating enzyme E2 N (Homo sapiens), P61088 | inhibition, % at 20 µM | hit rate 0.47% among 330,000; in the data active means inhibition above about 45%, passing the limit was not always enough; inconclusive means no clear call, values can overlap the other calls
Target sequence (P61088 whole entry, looked up): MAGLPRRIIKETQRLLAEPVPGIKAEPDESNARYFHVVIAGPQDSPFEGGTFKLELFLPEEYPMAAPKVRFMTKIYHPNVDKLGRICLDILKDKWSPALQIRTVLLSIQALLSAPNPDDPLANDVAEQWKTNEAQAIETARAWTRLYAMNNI
MEKK2 mut-MEK5: MEK5 binding signal on mutant MEKK2 PB1, primary screen, biochemical, multiplex bead flow cytometry, Alexa488-MEK5; Alexa488-MEK5 binding to MEKK2 mutant; percent response, % at 10 µM; hit rate 0.35% among 290,000; AID 1530, 2009; in the data active means percent response above about 24%, passing the limit was not always enough
Rce1 inh: yeast Rce1p protease inhibitors, primary screen, biochemical, fluorescence, cell-free homogeneous | CAAX prenyl protease 2 (Saccharomyces cerevisiae (strain ATCC 204508 / S288c)), Q03530 | yeast membranes, quenched prenylated peptide cleavage fluorescence | calls only | hit rate 0.27% among 290,000 | AID 2563, 2010;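 active means fall in fluorescence gain of 50% or more versus controls, with final raw signal at or below 3038400; inconclusive means same 50% fall but final raw signal above 3038400; inactive means fall in fluorescence gain under 50%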
Target sequence (Q03530 whole entry, looked up): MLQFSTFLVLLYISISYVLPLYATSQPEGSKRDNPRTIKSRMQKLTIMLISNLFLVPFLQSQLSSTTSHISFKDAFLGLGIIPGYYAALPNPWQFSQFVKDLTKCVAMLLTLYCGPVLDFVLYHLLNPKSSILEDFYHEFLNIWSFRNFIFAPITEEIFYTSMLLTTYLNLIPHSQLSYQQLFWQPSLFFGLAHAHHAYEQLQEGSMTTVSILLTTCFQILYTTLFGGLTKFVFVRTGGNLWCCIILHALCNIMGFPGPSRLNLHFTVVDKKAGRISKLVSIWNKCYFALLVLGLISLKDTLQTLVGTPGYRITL
A number is an active result; – = inactive; ? = inconclusive; · = no result given; + = active, no number; [ ] = dose if it differs, or a comment. Compounds with a hit are over-represented: about 2.5% of the library has one in this group of screens.

SMILES | MEKK2wt PB1 HTS | MEKK3 PB1 HTS | UBC13 polyUb | MEKK2 mut-MEK5 | Rce1 inh
Cc1ccc(OCCN2C(=O)C(=O)c3cc(C)ccc32)cc1 | – | – | – | – | +
C#CCOCCOCCOCCNc1nc(N2CCN(C(=O)CCCCCCCCCCNC(=O)[C@H](CCCCN)n3cc(CCO)nn3)CC2)nc(N2CCN(C(=O)CCCCCCCCCCNC(=O)[C@H](CCCCN)n3cc(C[C@@H](C)CC)nn3)CC2)n1 | · | · | 130 | · | ·
COc1ccc(C[C@H]2c3cc(O)c(OC)cc3CC[N+]2(C)[O-])cc1O (some centres not stated) | – | – | – | – | +
CCc1cccc(CC)c1N(COC)C(=O)Cn1nnc2ccccc21 | · | · | – | · | –
CCOC(=O)CSCC(=O)N1N=C(c2cccs2)CC1c1ccc(F)cc1 (configuration not stated) | – | – | – | – | –
COc1cc(N2CCCC2)c(OC)cc1/C=C(/C#N)c1cccc(F)c1 | – | – | · | 155 | –
CC1(C)Cc2c(sc(N)c2C#N)C(C)(C)N1 | – | – | – | – | –
COc1cc(/C=C/C(=O)Nc2ccc(N3CCCCC3)c(S(=O)(=O)Nc3ccccc3Cl)c2)cc(OC)c1OC | 32 | – | – | – | –
Cc1ccnc(NC(=O)C(C)N2C(=O)c3ccccc3S2(=O)=O)c1 (configuration not stated) | · | · | – | · | –
CCOC(=O)c1csc(NC(=O)C2=COCCO2)n1 | – | – | – | – | –
CCOC(=O)c1[nH]c2ccc(OC)cc2c1NC(=O)CN1CCC2(CC1)OCCO2 | – | – | – | – | +
Cc1ccsc1-c1nc(CN2CCN(C)C(=O)[C@@H]2C)c(C)o1 | – | – | – | – | –
O=C(COc1cc2oc(=O)cc(-c3ccccc3)c2cc1Cl)NC(Cc1c[nH]c2ccc(O)cc12)C(=O)O (configuration not stated) | – | – | – | – | –
CCOC(=O)c1cc(-c2ccccc2)sc1NC(=O)C(C)Sc1nnc(C)s1 (configuration not stated) | – | – | – | – | –
O=S(=O)(CC(CN1CCOCC1)N1CCOCC1)c1ccccc1 (configuration not stated) | – | – | – | – | +
Cc1ccsc1/C=N/NC(=O)C1C(=O)NCC1c1ccccc1 (configuration not stated) | – | – | – | – | –
COC(=O)c1ccc(N2CCN(C)CC2)c(NC(=O)c2sc3ccccc3c2Cl)c1 | 172.0 | – | · | – | –
Cc1cc(C(=O)OCC(=O)Nc2cccc(S(N)(=O)=O)c2)c(C)o1 | · | · | – | · | ·
CCN(c1ccccc1)S(=O)(=O)c1ccc(C(=O)N(CCCN(C)C)c2nc3cc4c(cc3s2)OCO4)cc1 | 158 | – | – | 25 | –
O=C(CN1CCC(NC(=O)c2ccc(Br)cc2)CC1)NCc1cccs1 | – | – | – | – | +
Cc1nc2nc(SCC(=O)N3CCOCC3)nn2c(C)c1Cc1c(F)cccc1Cl | 2.0[inhibitor] | 2.0[inhibitor] | – | – | –
N#Cc1c(OCC(=O)c2ccccc2)nc2c(c1-c1ccco1)CCc1ccccc1-2 | – | – | – | – | +
CCOC(=O)c1cc(-c2ccccc2)sc1NC(=O)C(C)Sc1nnnn1C (configuration not stated) | – | – | – | – | +
CC/C(=N\NC(=O)c1cc(C2CC2)[nH]n1)c1ccccc1 | – | – | – | – | –
Cc1cccc(C(=O)Nc2ccc(C)c(OC(=O)c3cccc(C)c3)c2)c1 | -2.0[inhibitor] | 2.0[inhibitor] | · | – | ·
SMILES | MEKK2wt PB1 HTS | MEKK3 PB1 HTS | UBC13 polyUb | MEKK2 mut-MEK5 | Rce1 inh
CCOc1ccc(C2C(C(=O)OC)=CN(C(C)c3ccccc3)C=C2C(=O)OC)cc1 (configuration not stated) | – | – | – | – | +
Cc1nn2c(NCCCN(C)C)c3c(nc2c1-c1ccccc1)CCCC3 | – | – | – | – | –
CCC(NC(=S)NC1CCCCC1)c1ccc(C)cc1 (configuration not stated) | – | – | – | – | –
CC(=O)O[C@@H]1[C@@H](O)[C@@H](O)[C@H](Oc2c(-c3ccc(O)cc3)oc3c(CC=C(C)C)c(O)cc(O)c3c2=O)O[C@H]1C | – | – | 46 | – | –
Cc1ccc(-n2[nH]c(C)c(C=Nc3ccc(S(=O)(=O)Nc4nccs4)cc3)c2=O)cc1 | – | – | – | – | –
CC1(C)CC2CC(C)(CN2S(=O)(=O)c2ccc(N)cc2)C1 (configuration not stated) | – | – | – | – | +
O=C(O)CNS(=O)(=O)/C=C/c1ccccc1 | – | – | – | – | –
CC(=O)Nc1cc(C(F)(F)F)ccc1Oc1cccc(Br)c1 | – | – | – | – | +
Cc1ccc(-c2nc(SCC(=O)N(C)C3CCS(=O)(=O)C3)[nH]c2-c2ccc(C)cc2)cc1 (configuration not stated) | – | – | – | – | +
CN(C(=O)c1cccc(C(F)(F)F)c1)C1CCCc2ccccc21 (configuration not stated) | 0.0[inhibitor] | 1.0[inhibitor] | – | – | –
C#CCOCCOCCOCCNc1nc(N2CCN(C(=O)CCCCCCCCCCNC(=O)[C@H](CCCCN)n3cc(C[C@@H](C)CC)nn3)CC2)nc(N2CCN(C(=O)CCCCCCCCCCNC(=O)[C@@H]([C@H](C)O)n3cc(C)nn3)CC2)n1 | · | · | 118 | · | ·
CCN(CC)c1ccc(/C=C/c2cc(-c3ccccc3)c3ccccc3n2)cc1 | – | 74[inhibitor] | · | – | –
O=C(CN(c1ccc(Cl)cc1)S(=O)(=O)c1ccccc1)N/N=C/c1ccco1 | – | – | – | – | –
Cc1ccc(C(=O)/C=C/c2ccc(-c3ccc(C)cc3)o2)cc1 | – | – | – | – | –
C=CCN(C(=O)c1csnn1)C(C(=O)NC1CCCC1)c1c(F)cccc1Cl (configuration not stated) | 153.0 | – | – | – | –
Cc1ccccc1CN1CCN(C(=O)c2ccc(F)cc2)CC1 | – | – | – | – | –
Cc1n[nH]c(=O)c2c(NC(=O)CSc3nn(-c4ccccc4)c(=S)s3)oc(C)c12 | · | · | – | · | –
O=C(O)CCCNc1cc(N2CCN(C(=O)c3ccco3)CC2)c2noc3c2c1C(=O)c1ccccc1-3 | 60.0[inhibitor] | 67.0[inhibitor] | – | – | –
COc1ccc(OC)c2sc(NC(=O)C3=COCCO3)nc12 | – | – | – | – | –
C#CCOCCOCCOCCNc1nc(N2CCN(C(=O)CCCCCCCCCCNC(=O)[C@H](CO)n3cc(CCCCCN)nn3)CC2)nc(N2CCN(C(=O)CCCCCCCCCCNC(=O)[C@H](CCCN=C(N)N)n3cc(C[C@@H](C)CC)nn3)CC2)n1 | · | · | 129 | · | ·
NS(=O)(=O)c1ccc(CNC(=S)NC2CCCCC2)cc1 | – | – | – | – | –
O=C(C1CCC(=O)N(C2CC2)C1)N1CCN(c2ccccc2Cl)CC1 (configuration not stated) | – | – | – | – | +

From PubChem BioAssay
